Experimental data reported in article PMC5540273 (PLoS ONE, 2017).
Read-outs that look alike come from different tables or passages of the source.

Tests used:
[1] = system: PRKD3; settings: concentration: 1 μM, replicates: in singlicate; n = 1
[2] = system: PRKG1; settings: n = 1
[3] = system: PRKG2; settings: concentration: 1 μM, replicates: in singlicate; n = 1
[4] = system: T1, PRKR; settings: concentration: 1 μM, replicates: in singlicate; n = 1
T1 construct: gene EIF2AK2

[5] = system: PRKX; settings: n = 1
[6] = system: PRP4; settings: concentration: 1 μM, replicates: in singlicate; n = 1
[7] = system: T2, PYK2; settings: concentration: 1 μM, replicates: in singlicate; n = 1
T2 construct: gene PTK2B

[8] = system: QSK; settings: concentration: 1 μM, replicates: in singlicate; n = 1
[9] = system: RAF1; settings: concentration: 1 μM, replicates: in singlicate; n = 1
[10] = system: RET; settings: concentration: 1 μM, replicates: in singlicate; n = 1
[11] = concentration: 1 μM, replicates: in singlicate
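Note: KINOMEscan kinase panel screen.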

SMILES	%Inh [1] [%]	%Inh [2, 11] [%]	%Inh [3] [%]	%Inh [4] [%]	%Inh [5, 11] [%]	%Inh [6] [%]	%Inh [7] [%]	%Inh [8] [%]	%Inh [9] [%]	%Inh [10] [%]	%Inh ([2]; 1 µM) [%]	%Inh ([5]; 1 µM) [%]
Cl.Cl.NCC(C(=O)Nc1cc(Br)c(-c2ccnc3[nH]ccc23)s1)c1ccccc1 (centres unmarked) [GSK1269851]	41	94.6	86	0	88	83	2	15	0	32		
CN1CCN(Cc2cccc(-c3ccc4c(Nc5ccc(Oc6ccccc6)cc5)ccnc4c3)c2)CC1 [GW578342]	0	0	0	0	6	27	0	9	0	48		
CCc1ccc(-c2ccc3c(c2)-c2c(cnn2C)S(=O)(=O)N3C)cc1	0	0	0	6	16	10	0	0	19	5		
Cc1ccc(C(=O)Nc2ccc(Nc3ccnc4cc(-c5nccs5)ccc34)cc2O)cc1.Cl [GW494702]	0	0	0	0	11	46	0	0	19	59		
Cc1ccc(C(=O)N2CC[C@@H](O)C2)cc1-n1c(C)cc(OCc2ccc(F)cc2F)c(Br)c1=O	7	6	0	0	0	20	2	0	25	10		
Cc1cccc(NC(=O)Nc2ccc(Oc3ncnc4ccn(C)c34)cc2)c1	0	100	0	0	0	0	0	0	0	94		
c1ccc(Oc2ccc(Nc3ccnc4cc(-c5ccc(CNCCN6CCOCC6)o5)ccc34)cc2)nc1 [GW567145]	23	1	2	0	0	36	0	17	2	5		
COc1cccc(C(=O)Nc2cccc(Oc3ccc4nc(NC(=O)C5CC5)cn4n3)c2)c1	15	0	21	0	2	0	9	0	96.8	100		
CC(=O)Nc1nc2cnc(Nc3cc(NC(=O)c4cccc(C5(C#N)CC5)c4Cl)ccc3C)nc2s1	0	0	0	0	19	6	20	0	99.2	99.6		
CN(c1ccc(NC(=O)Nc2cc(C(F)(F)F)ccc2F)cc1)c1ccnc(Nc2ccc(S(N)(=O)=O)cc2)n1 [GW809893]	0	16	17	3	0	14	94.8	25	88	100		
Fc1ccc(-c2ncn(C3CCNCC3)c2-c2ccnc(Oc3ccc(-c4ccccc4)cc3)n2)cc1 [SB-245391]	0	6	26	25	0	0	80	7	0	3		
c1ccc(-c2n[nH]cc2Nc2ccnc3ccccc23)nc1 [GW694077]	100	5	0	16	0	89	0	0	7	0		
COc1cc(Nc2ncc3c(C)nc(-c4cc5ccccc5[nH]4)n3n2)cc(OC)c1OC [GW869516]	0	0	0	35	0	0	36	0	18	45		
O=C(Nc1cccc(Oc2ccc3nc(NC(=O)C4CC4)cn3n2)c1)c1ccccc1C(F)(F)F	0	0	0	8	5	5	6	0	76	99.9		
CSc1cccc2c(-c3ccncn3)c(-c3ccc(F)cc3)nn12 [GW514786]	100	17	0	0	16	19	0	14	4	29		
Cc1ccc(F)c(C(=O)Nc2cccc(-c3nn4ccccc4c3-c3ccnc(Nc4cccc(F)c4)n3)c2)c1F [GSK361061]	32	18	0	0	12	15	0	17	87	96.3		

SMILES	%Inh [1] [%]	%Inh [2, 11] [%]	%Inh [3] [%]	%Inh [4] [%]	%Inh [5, 11] [%]	%Inh [6] [%]	%Inh [7] [%]	%Inh [8] [%]	%Inh [9] [%]	%Inh [10] [%]	%Inh ([2]; 1 µM) [%]	%Inh ([5]; 1 µM) [%]
O=C(Nc1cccc(-c2nn3ccccc3c2-c2ccnc(Nc3cccc(F)c3)n2)c1)c1c(F)ccc(F)c1Cl [GSK357952]	39	1	1	0	22	8	0	5	79	84		
Cc1cccc(Nc2nc(N[C@H]3CCNC3)ncc2C(N)=O)c1.Cl [GSK2197149]	75	0	0	22	38	23	49	14	0	30		
COc1ccc(CNC(=O)NC2CCN(c3ccnc(Nc4ccc(F)cc4)n3)CC2)cc1 [GSK1379788]	0	0	0	0	5	46	0	0	7	0		
Cl.c1ccc(-c2ccc3c(Nc4ccc5[nH]ncc5c4)ccnc3c2)nc1 [GW440137]	17	0	0	0	19	66	2	6	15	76		
Cn1cc(-c2ccc3c(c2)CCN3C(=O)Cc2cccc(F)c2)c2c(N)ncnc21 [GSK2603358]	2	0	4	1	14	44	0	8	9	47		
CC(=O)N1CCN(c2ccc(Nc3nccc(-c4sc(C(C)C)nc4-c4cccc(NS(=O)(=O)c5cccc(Cl)c5)c4)n3)cn2)CC1 [GSK1660437]	100	25	0	0	5	2	0	10	86	54		
COc1cc(Nc2nccc(N3CCC(NC(=O)c4cc5ccccc5s4)C3)n2)cc(OC)c1OC (centres unmarked) [GSK1379760]	0	9	7	8	24	48	0	100	15	21		
COc1cc(Nc2nccc(-c3c(-c4cccc(NC(=O)c5c(F)cccc5F)c4)nn4ncccc34)n2)cc(OC)c1OC [GSK327238]	0	24	15	22	0	0	72	17	97.2	99.7		
Oc1cc(Nc2ccnc3cc(I)ccc23)ccc1F [GW552771]	40	0	0	0	0	18	25	69	49	85		
Cl.Cl.NCC(NCc1ccc(-c2ccnc3[nH]ccc23)s1)c1ccccc1 (centres unmarked) [GSK1321565]	56	97.1	97.8	0	94.2	86	9	0	2	49		
O=C(Nc1ccccc1F)NC1CCN(c2ccnc(Nc3ccc(F)cc3)n2)CC1 [GSK1379800]	0	15	0	0	7	45	0	1	16	4		
O=C(Nc1cccc(-c2nn3ncccc3c2-c2ccnc(Nc3ccccc3)n2)c1)c1c(F)cccc1F [GSK198271]	47	0	0	0	11	6	27	10	94.1	99.7		
COC(=O)Nc1nc2cc(Oc3ccc(NC(=O)Nc4cc(C(F)(F)F)ccc4F)cn3)ccc2[nH]1.Cl.Cl [GW681170]	13	9	22	0	0	22	16	0	90.3	99.9		
O=C(Nc1n[nH]c2nc(-c3ccc(O)cc3)ccc12)C1CC1 [SB-710363]	0	19	10	0	0	0	26	17	13	0		
CCn1c(-c2nonc2N)nc2c(C#CC(C)(C)O)ncc(OCCCCN)c21.O=C(O)C(F)(F)F.O=C(O)C(F)(F)F [GSK507274]	0		96	0		2	0	5	13	1	64	94.1
COc1cccc(C2=C(Nc3ccc(Cl)c(C(=O)O)c3)C(=O)NC2=O)c1 [SB-390769]	0	0	41	9	0	31	0	100	14	11		
